BRCA1 expr up – activators of BRCA1 expression. MCF7-BRCA1-FFLuc reporter, luminescence, 48 h; response scale: scaled: vehicle 0%, 10 µM genistein 100%. Potency, µM (titrated, usually from 46.1 µM), for the others: at the top dose activation, usual class: activators. 1.1% of 380,000 active. AID 624202; note: potency is the fitted concentration of half-maximal effect; nearly all actives have a fitted effect of over 80% in size
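First, MCF7-BRCA1-FFLuc cells (2000/well) attach for 2 h; next, compounds are pin-added and incubated 48 h at 37 °C; finally, luciferase reagent is added and luminescence read after 15 min.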
TRPML1 ag – activates the human TRPML1 channel; TRPML1-expressing cells, Ca2+ dye fluorescence, FDSS; activation, % (no concentration beside the values); 0.12% of 410,000 active; in the data active = activation above about 50%; inconclusive = mostly about 30% to 49%; note: 0% is about no effect
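TRPML1-DL cells, Tet-induced overnight (~16 h, 37 degrees C), loaded 45-90 min at room temperature with Ca8 no-wash calcium dye plus quencher. FDSS fluorescence: 10 s baseline, compound pin-transfer, 110 s agonist read, then EC80 54-4 (4uM final) and 110 s antagonist read.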
PKM2 activator – activators of human pyruvate kinase M2. purified PKM2, Kinase-Glo ATP luminescence, activation; response scale: 0% is enzyme alone, no compound. Potency, µM (doses to about 57.5 µM), for the others: top-dose activation, usual class: activators. 0.34% of 260,000 active. AID 1631; note: potency is the fitted concentration of half-maximal effect; % is set by controls: 0 for no effect and ±100 for the full control effect; nearly all actives have a fitted effect of over 55% in size
Target sequence (P14618 whole entry, looked up): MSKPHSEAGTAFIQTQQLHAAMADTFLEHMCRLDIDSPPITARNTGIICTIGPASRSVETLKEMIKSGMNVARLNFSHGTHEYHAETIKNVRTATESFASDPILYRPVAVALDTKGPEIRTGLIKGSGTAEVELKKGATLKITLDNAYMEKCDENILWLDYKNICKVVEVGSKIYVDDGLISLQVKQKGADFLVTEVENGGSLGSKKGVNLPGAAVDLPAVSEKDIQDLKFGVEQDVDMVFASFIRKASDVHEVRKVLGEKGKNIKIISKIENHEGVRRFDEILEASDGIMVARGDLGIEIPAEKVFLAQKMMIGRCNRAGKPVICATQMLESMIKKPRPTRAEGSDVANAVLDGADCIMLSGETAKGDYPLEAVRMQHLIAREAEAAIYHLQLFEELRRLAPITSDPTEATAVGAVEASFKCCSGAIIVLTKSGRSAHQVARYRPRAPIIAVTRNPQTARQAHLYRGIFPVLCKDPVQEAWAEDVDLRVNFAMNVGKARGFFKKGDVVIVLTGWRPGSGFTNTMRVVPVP
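hPK-M2, >95% pure; 0.1 mM ADP / 0.5 mM PEP final; imidazole pH7.2 buffer w/ 7 mM MgCl2, 50 mM KCl; 1 h RT; Kinase-Glo lum. Intermediate enzyme activity for dual inhibitor/activator qHTS.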
IL2 activator – activators of IL-2; activation, % (series mostly up to about 46 µM); IL-2 activation reporter assay, cell-based qHTS; stimulated with anti-CD3/CD4/CD28 beads; in transgenic mouse T cells; AID 652025; 0.065% of 360,000 active; in the data active = activation above about 50%; inconclusive = mostly about 30% to 49%; note: 0% is about no effect
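Unstimulated transgenic mouse T cells; 60-min compound exposure; bead-based TCR/CD4/CD28 stimulation; 18 h culture, 37 degrees C; dual fluorescence (EGFP, DsRed) plate cytometry.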
TRPML1 blocker – blocks the human TRPML1 channel. activity change, negative = inhibition, % (no concentration beside the values). AID 624415. TRPML1-inducible cells, Ca2+ dye fluorescence, FDSS; stronger effect = lower value; inhibition of EC80 agonist-evoked calcium signal. 0.02% of 390,000 active; in the data active = activity change below about -50%; inconclusive = between about -30% and that limit;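 note: stimulus is agonist 54-4 at its EC80 concentration; % is set by controls: 0 for no effect and ±100 for the full control effect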
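Tet-induced TRPML1-DL cells loaded with Ca8 no-wash calcium dye were read kinetically on FDSS. Compound addition was followed by EC80 agonist 54-4 (4 uM final); inhibition was read over 110 s.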
PTAP TSG101 blk – blocks PTAP/TSG101 interaction to inhibit HIV-1 budding; Fluorescence polarization, FITC-PTAP peptide / Tsg101 binding; 340,000 tested, under 10 active; Potency, µM (highest dose often 115 µM), without a hit: top-dose activity change, negative = inhibition, hits mostly inhibitors; AID 493005; active = well fitted inhibition curve with a large enough effect in the main read-out, with a control signal flat, not every such curve was filed as active; inconclusive = small, poorly fitted or top-dose-only effect, or effect the other way, or a change in a side signal; inactive = no such curve, though single readings can be large or run the other way; note: potency is the fitted concentration of half-maximal effect; % of control where 0% means no effect
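Fluorescence anisotropy tracks displacement of a FITC-tagged PTAP peptide (50 nM) from the Tsg101 binding domain (10 uM), following a 20 min room-temperature incubation at pH 7.5.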
* = called active by the depositor. Hits are enriched below; roughly 1.3% of the tested compounds scored in any of these assays. Unless noted, calls come from the whole dose curve; as a rule, active = well fitted activation curve with a large enough effect; inconclusive = small, poorly fitted or top-dose-only effect; inactive = no such curve, though single readings can be large or run the other way.

For O=C(OCC(=O)N1CCCCC1)c1c[nH]c2ccccc12 the results were BRCA1 expr up 6.3µM*, TRPML1 ag -1, IL2 activator 0, TRPML1 blocker 8 and PTAP TSG101 blk -6%.
Screening CCCc1cc(=O)n2[nH]c(-c3ccc(Cl)cc3)cc2n1 returned BRCA1 expr up 7.1µM*, TRPML1 ag -1, PKM2 activator -5%, IL2 activator 0, TRPML1 blocker -2 and PTAP TSG101 blk -4%.
For CCOC(=O)C1=C(CN2CCN(c3ccccc3F)CC2)NC(=O)NC1c1ccc(OC)cc1 (stereo not given) the results were TRPML1 ag 0 and TRPML1 blocker 6.
O=C(Cn1cnc2ccccc2c1=O)NCCC(=O)Nc1ccc2c(c1)OCCO2 was read as BRCA1 expr up -13%, TRPML1 ag -1, PKM2 activator 8%, IL2 activator -3, TRPML1 blocker -5 and PTAP TSG101 blk -4%.
For CCCCOc1ccc(CC(=O)N(C)O)cc1 the results were BRCA1 expr up -25% and TRPML1 ag -1.
Screening COc1ccccc1NC(=O)CSc1nnc(-c2ccoc2C)o1 returned BRCA1 expr up 7.9µM*, TRPML1 ag 0, IL2 activator 0, TRPML1 blocker -12 and PTAP TSG101 blk -3%.
For CN(C)c1ccc(C=C2C(=O)c3ccccc3C2=O)cc1 the results were BRCA1 expr up 8% and TRPML1 ag 51*.
CC(=O)n1c(C=Nc2ccc(Cl)cc2)c(O)c2ccccc21 was read as BRCA1 expr up -19%, TRPML1 ag 13, PKM2 activator 16%, IL2 activator 84*, TRPML1 blocker -11 and PTAP TSG101 blk inconclusive.
`CCOC(=S)SCC(=O)Nc1nc(C)c(C)s1` gave BRCA1 expr up -30%, TRPML1 ag -1, PKM2 activator -1%, IL2 activator -1, TRPML1 blocker -6 and PTAP TSG101 blk -2%.
For Cc1ccc2onc(CNC(=O)Nc3cc(F)ccc3F)c2c1 the results were TRPML1 ag 1 and TRPML1 blocker -9.
For O=C(Nc1ccccc1Cl)c1ccn[nH]1 the results were BRCA1 expr up 13µM*, TRPML1 ag 1, PKM2 activator 0%, IL2 activator 0, TRPML1 blocker 48 and PTAP TSG101 blk -2%.
For Cc1ccc(CNC(=O)c2ccc(C)s2)cc1 the results were BRCA1 expr up 13µM*, TRPML1 ag 0, IL2 activator 0, TRPML1 blocker -5 and PTAP TSG101 blk 0%.
COC1=C/C(=C/c2c(N)n3nc(CC(=O)N4CCCC4)sc3nc2=O)C=CC1=O was read as BRCA1 expr up 38%, TRPML1 ag 2, PKM2 activator -11%, IL2 activator 6, TRPML1 blocker -12 and PTAP TSG101 blk 13%.
For O=c1oc2ccccc2n1CSc1nc2ccccc2s1 the results were BRCA1 expr up 13µM*, TRPML1 ag 1, PKM2 activator 29%, IL2 activator -3, TRPML1 blocker -1 and PTAP TSG101 blk -4%.
Screening CCOC(=O)c1ccc2c(c1)N(Cc1ccc(F)cc1Cl)C(=O)c1ccccc1S2 returned TRPML1 ag 2 and TRPML1 blocker 31.
`Cc1ccc(/C=C/C(=O)Nc2ccncc2)o1` gave BRCA1 expr up 20%, TRPML1 ag 0, PKM2 activator 23%, IL2 activator -2, TRPML1 blocker 1 and PTAP TSG101 blk -5%.
For O=S(=O)(Nc1ccccc1)c1ccc(-c2csnn2)cc1 the results were BRCA1 expr up -10%, TRPML1 ag 0, PKM2 activator 14µM*, IL2 activator -1, TRPML1 blocker -13 and PTAP TSG101 blk 0%.
For CN(C)c1ccc(C=Nc2cnc3ccccc3c2)cc1 the results were BRCA1 expr up 27% and TRPML1 ag 0.
For COc1ccc(NC(=O)c2sc3nc(-c4cccnc4)ccc3c2N)cc1 the results were BRCA1 expr up 0%, TRPML1 ag 3, PKM2 activator -5%, IL2 activator inconclusive, TRPML1 blocker 8 and PTAP TSG101 blk inconclusive.
Cc1ccn(S(=O)(=O)c2ccc3oc(=O)ccc3c2)n1 was read as BRCA1 expr up -16%, TRPML1 ag -1, PKM2 activator 10µM*, IL2 activator 0, TRPML1 blocker 1 and PTAP TSG101 blk 2%.
For C=CCN1C(=O)c2cccc3c(N4CCCCC4)ccc(c23)C1=O the results were BRCA1 expr up 68%, TRPML1 ag 55*, PKM2 activator -9%, IL2 activator 6, TRPML1 blocker 2 and PTAP TSG101 blk inconclusive.
CC(/C=N/N1CCN(c2ccccc2)CC1)=C\c1ccco1 was read as BRCA1 expr up 6.3µM*, TRPML1 ag 1, PKM2 activator -24%, IL2 activator -1, TRPML1 blocker 10 and PTAP TSG101 blk -4%.
Screening CC1=CC(C)(C)N(C(=O)CN2C(=O)CCC2=O)c2ccc(C)cc21 returned BRCA1 expr up 5%, TRPML1 ag 0, PKM2 activator 9%, IL2 activator -1, TRPML1 blocker 4 and PTAP TSG101 blk -3%.
O=C(Nc1nsc(-c2ccccc2)n1)c1ccc(F)cc1 was read as BRCA1 expr up 11µM*, TRPML1 ag 2, PKM2 activator 1%, IL2 activator 0, TRPML1 blocker 26 and PTAP TSG101 blk -5%.
Screening Cc1nc2cccnc2n1-c1cccc(C(=O)NCc2ccc(OC(C)C)cc2)c1 returned TRPML1 ag 2 and TRPML1 blocker 8.
For CCc1ccc2oc(-c3cccc(NC(=O)c4ccc(N5CCC(C)CC5)c([N+](=O)[O-])c4)c3)nc2c1 the results were TRPML1 ag 0 and TRPML1 blocker -3.
`Cc1ccc(/C=C/C(=O)Nc2ncc(C)s2)o1` gave BRCA1 expr up 3.2µM*, TRPML1 ag 1, PKM2 activator 28%, IL2 activator 3, TRPML1 blocker 5 and PTAP TSG101 blk 2%.
For O=C(Nc1ccccc1)c1cc2c(-c3ccccc3)nn(-c3ccccc3)c2s1 the results were BRCA1 expr up 14%, TRPML1 ag 1 and TRPML1 blocker -12.
For O=C1C2C3C=CC(CC3)C2C(=O)N1/N=C/c1c[nH]c2ccccc12 (stereo not given) the results were BRCA1 expr up 8.9µM*, TRPML1 ag 0, PKM2 activator -6%, IL2 activator 2, TRPML1 blocker 10 and PTAP TSG101 blk 0%.
